Inconclusive results are not listed. Where a call stands in place of a potency, no number is given. Calls of active or inactive are those of the source. Calls come from the whole dose curve; as a rule, active = well fitted cell-killing curve with a large enough effect in the repeat runs; inconclusive = weak or mixed curves, or effect the other way; inactive = flat fitted curve, though single readings scatter.

From PubChem BioAssay (Tox21) come the findings set out here.

The nature of test [1]: cAMP Responsive Elements (CRE) small molecule antagonists, cell-based qHTS assay: qHTS cell viability counter screen (AID 2060913). Note: nearly all actives have a fitted effect of over 40% in size. The gist of the method: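 Cytotoxicity counter screen multiplexed with the CRE-bla antagonist read: HEK293T cells in DMEM with dialyzed FBS and 25 mM HEPES were treated 3 hrs under 0.25 uM final NKH477, then viability measured by CellTiter-Glo luminescence.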
For orientation: In qHTS, concentration-response curves come from the screen itself.

Test [2] can be described thus: cAMP Responsive Elements (CRE) small molecule agonists, cell-based qHTS assay: qHTS cell viability counter screen (AID 2060914).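 Note: viability read after 3 h of compound exposure; nearly all actives have a fitted effect of over 50% in size.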 The gist of the method:
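Cells are seeded and incubated 18 h, treated with compounds in DMSO for 3 h, read for the bla reporter, then given CellTiter-Glo; luminescence is measured after 30 min at room temperature.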

`Cc1occc1S`: the Potency entry in test [1] and in test [2] was “inactive” each time.

For the compound `CCOc1c(N2CCOCC2)cnn(C)c1=O`, the Potency result in test [1] and in test [2] was “inactive” each time.

Regarding `CCCCCCc1ccc(O)cc1O`, the Potency result in test [1] and in test [2] was “inactive” each time.

In the case of `Nc1cc(-c2ccncc2)c[nH]c1=O`, the Potency result in test [1] and in test [2] was “inactive” throughout.

`Nc1ccc(F)cc1F`: the Potency entry in test [1] and in test [2] was “inactive” each time.

With `C/C(=N\O)c1ccc(OCC(=O)N2CCCCC2)cc1`, the Potency entry in test [1] and in test [2] was “inactive” in each case.

As for `COc1ccc(O)cc1`, the Potency result in test [1] and in test [2] was “inactive” throughout.

Take `O=C(/C=C/C=C/c1ccc2c(c1)OCO2)N1CCCCC1`: the Potency entry in test [1] and in test [2] was “inactive” each time.

As to `NC(=O)Cn1c(=O)cc(CCN2CCN(c3nccc4sccc34)CC2)c2ccc(F)cc21`, the Potency entry in test [1] and in test [2] was “inactive” throughout.

Regarding `O=C(O)c1cc(C(=O)O)cc(S(=O)(=O)O)c1`, the Potency result in test [1] and in test [2] was “inactive” throughout.

For the compound `N#Cc1cscn1`, the Potency entry in test [1] and in test [2] was “inactive” throughout.

For the compound `O=C1[C@H](CC[C@H](O)c2ccc(F)cc2)[C@@H](c2ccc(O)cc2)N1c1ccc(F)cc1`, the Potency entry in test [1] and in test [2] was “inactive” each time.

For `Cc1ccc(C(=O)Oc2ccc(C(O)CNC(C)(C)C)cc2OC(=O)c2ccc(C)cc2)cc1` (stereo not given), the Potency entry in test [1] and in test [2] was “inactive” each time.

For the compound `O=C(O)CC(C(=O)O)C(CC(=O)O)C(=O)O` (stereo not given), the Potency result in test [1] and in test [2] was “inactive” each time.

Consider `CCOc1ccc(N)c([N+](=O)[O-])c1`, for which the Potency result in test [1] and in test [2] was “inactive” each time.

Take `C/C=C(\C)C(=O)OCc1ccccc1`: the Potency entry in test [1] and in test [2] was “inactive” in each case.

On to `CC(=O)NCc1c(I)c(NC(C)=O)c(I)c(C(=O)O)c1I`, for which the Potency entry in test [1] and in test [2] was “inactive” each time.

For the compound `COC(=O)C1=C(C)NC(C)=C(C(=O)OC(C)C)C1c1cccc2nonc12` (stereo not given), the Potency entry in test [1] and in test [2] was “inactive” throughout.

`CCN(CC)CC1CCCCN1CC(=O)N1c2ccccc2C(=O)Nc2cccnc21` (stereo not given): the Potency result in test [1] and in test [2] was “inactive” throughout.

Consider `O=NN(CCCl)C(=O)NC1CCCCC1`, for which the Potency result in test [1] and in test [2] was “inactive” throughout.
